# Bioassay records as filed in PubChem BioAssay.
# Shown are actives, neighbours in structure and some others; about 7.8% of the full set was active somewhere.
# Cav3 T inh – Cav3.2 calcium influx blockers – cell-based, Fluo-4 calcium fluorescence, FDSS, MLSMR library, primary screen; Voltage-dependent T-type calcium channel subunit alpha-1H (Homo sapiens), O95180; AID 449739, 2010; Cav3.2-expressing cells; active compounds read low; 100,000 tested, 4% active; B-score at 10 µM;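 active = single-dose well whose peak fluorescence ratio is a statistical outlier from its plate by either plate-standardised score or position-corrected B-score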
# sEH inhibitor – soluble epoxide hydrolase inhibitors, primary screen, biochemical, human sEH; Bifunctional epoxide hydrolase 2 (Homo sapiens), P34913; recombinant human sEH enzymatic activity assay; inhibition, % at 2 µM; 91,000 tested, 0.34% active; AID 707, 2007; in the data active = inhibition above about 80%
# Target sequence (P34913 whole entry, looked up): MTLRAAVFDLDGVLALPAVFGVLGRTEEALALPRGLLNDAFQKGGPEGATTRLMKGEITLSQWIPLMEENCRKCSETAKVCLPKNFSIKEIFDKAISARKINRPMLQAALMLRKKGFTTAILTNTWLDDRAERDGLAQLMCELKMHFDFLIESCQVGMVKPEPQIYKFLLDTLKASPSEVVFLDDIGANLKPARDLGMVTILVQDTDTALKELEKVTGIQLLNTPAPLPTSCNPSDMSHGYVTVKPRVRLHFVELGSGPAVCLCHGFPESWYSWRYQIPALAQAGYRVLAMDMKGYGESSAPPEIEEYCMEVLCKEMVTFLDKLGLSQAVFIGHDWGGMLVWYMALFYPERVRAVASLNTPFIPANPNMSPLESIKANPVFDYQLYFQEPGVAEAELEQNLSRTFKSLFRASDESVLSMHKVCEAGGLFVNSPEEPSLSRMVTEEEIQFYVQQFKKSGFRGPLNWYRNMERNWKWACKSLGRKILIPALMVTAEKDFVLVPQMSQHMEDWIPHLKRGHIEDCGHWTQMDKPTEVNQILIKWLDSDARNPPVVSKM
# sEH act – soluble epoxide hydrolase activators, primary screen, biochemical, human sEH; Bifunctional epoxide hydrolase 2 (Homo sapiens), P34913; purified human sEH enzymatic activity, activator screen; activation, % at 2 µM; 91,000 tested, 0.04% active; AID 717, 2007; in the data active = activation above about 37%
# PostGolgi ctrl – growth inhibition of yeast control strain, primary screen, counter-screen for post-Golgi transport modulator project; efflux-deficient yeast background strain, growth absorbance A615, 16 h; AID 738, 2007; inhibition, % at 10 µM; 98,000 tested, 5% active
# PostGolgi yeast – phenotypic screen on post-Golgi transport, primary screen; post-Golgi transport phenotypic cell assay; inhibition, % at 10 µM; 98,000 tested, 0.9% active;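 also: yeast cells grown in 1536-well plates; yeast grown about 18 h at 30C before absorbance read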
# The depositor's hits bear a star; x = no result shown. Rule as the data show it, unless noted: active = inhibition above about 30%; inactive = the rest.
SMILES,Cav3 T inh,sEH inhibitor,sEH act,PostGolgi ctrl,PostGolgi yeast
O=C(NCCC1=CCCCC1)C(=O)NCc1ccccc1Cl,-0.132,10.0,-7.5,33.8*,1.3
O=C1CC(C(=O)Nc2nccs2)C(c2ccccc2)O1 (centres undefined),0.0451,x,x,x,x
Cc1ccc(NC(=O)/C(=C\C=C\c2ccccc2)NC(=O)c2ccccc2)cc1,-5.34*,-4.3,2.2,8.5,-3.1
Cc1ccccc1NC(=O)N1CCCC(c2nc(-c3ccc(C(C)C)cc3)no2)C1 (centres undefined),-4.21*,29.3,-27.8,24.7,-15.2
O=C(/C=C/c1c(Cl)cccc1Cl)Nc1ccncc1,-0.213,7.2,-5.9,92.0*,51.5*
O=C1c2ccccc2C(=O)N1CCN1CCCCC1,x,-3.3,2.5,4.5,-0.3
C#CCOCCOCCOCCNc1nc(N2CCN(C(=O)[C@H](CCCCN)n3cc(C(N)CO)nn3)CC2)nc(N2CCN(C(=O)[C@H](CCCCN)n3cc(C(N)COC(=O)C(F)(F)F)nn3)CC2)n1 (some centres undefined),0.00818,x,x,x,x
CC1CC1C(=O)Nc1nc(-c2ccccc2)cs1 (centres undefined),-4.02*,5.3,-3.2,6.8,0.5
COC(=O)c1ccccc1NC(=O)CN1CCC(n2nnc3cc(C(F)(F)F)ccc32)CC1,x,-6.9,8.4,11.3,-8.7
CCN(CC)c1ccc(Nc2nc(N3CCOCC3)c3ccccc3n2)cc1,-2.62,15.4,-15.3,12.7,2.4
COC(=O)c1ccc([C@H]2C=C(C(=O)O)O[C@@H](OCc3ccc(CO)cc3)C2)cc1,0.151,x,x,x,x
Cc1nn2c(-c3ccc(Cl)cc3Cl)nnc2s1,-0.604,-15.4,13.8,33.5*,-20.9
COc1cc2c(cc1OC)C(c1cccc([N+](=O)[O-])c1)N(C(=O)c1ccc(F)cc1)CC2 (centres undefined),-5.3*,-1.7,4.7,25.4,-0.5
Fc1cccc(Cl)c1CNCc1ccccc1Cl,0.959,-6.2,9.3,8.7,-4.4
O=C(COC(=O)C1CC2C=CC1C2)NCc1ccco1 (centres undefined),0.37,1.4,-0.2,-4.3,-2.7
CCC(C)NS(=O)(=O)c1ccc(-c2csnn2)s1 (centres undefined),-0.342,-1.3,-0.5,8.3,19.8
CCOC(=O)c1oc2ccccc2c1NC(=O)c1ccccc1OC,-4.69*,x,x,69.8*,14.9
CSc1cccc(NC(=O)/C=C/c2ccc(Cl)cc2)c1,-1.45,6.0,-7.1,5.9,-14.4
COc1cccc(NC(=O)C(NCCC(C)C)c2ccccc2)c1 (centres undefined),-6.16*,4.5,-5.3,8.3,-6.3
CCN(CC)S(=O)(=O)c1ccc(NC(=O)CC(NC(C)=O)c2ccccc2)cc1 (centres undefined),-0.335,-15.7,17.4,40.1*,-6.6
O=C(NCCC1=CCCCC1)NC1CCCCC1,-1.47,94.4*,-94.5,6.7,-4.8
CCC(C)(C)n1nnnc1C(c1cc2cc(C)cc(C)c2[nH]c1=O)N1CCN(Cc2ccc3c(c2)OCO3)CC1 (centres undefined),x,-2.0,-0.3,37.0*,17.9
c1ccc(N(c2ccccc2)c2nc(N3CCCC3)nc(-n3ccnc3)n2)cc1,x,7.5,-6.1,32.4*,2.0
COc1ccc2cc3cc(C(=O)NCCN4CCN(Cc5ccccc5)CC4)oc3nc2c1,0.112,-0.5,0.1,16.1,10.9
Cc1csc(NC(=O)CSc2nnc(Cc3cccn3C)n2-c2ccc(F)cc2)n1,-5.78*,4.5,-5.4,29.7,-1.8
SMILES,Cav3 T inh,sEH inhibitor,sEH act,PostGolgi ctrl,PostGolgi yeast
Cc1nc2ccc(S(=O)(=O)NCC(=O)N3CCN(c4ccccc4)CC3)cc2s1,0.225,x,x,2.8,6.7
CC1(C)CC(=O)C(C=NCCN2CCOCC2)=C(O)C1,1.07,8.5,-7.1,14.1,9.4
COc1ccc(C[C@H]2CN3C(=NC[C@@H]3Cc3ccc(O)cc3)N2C[C@H](C)NC(=O)c2ccc(C)c(Br)c2)cc1,-2.64,x,x,x,x
Cc1ccc(NC(=O)CS(=O)CC(=O)Nc2ccc3c(c2)OCO3)cc1Cl (centres undefined),-3.29,-6.3,6.7,-0.6,11.7
COc1ccc(Oc2cn[nH]c2-c2ccc(O)cc2O)cc1,-5.95*,3.3,-1.7,7.7,3.6
CCn1c(SCC(=O)N2CCN(c3ccc(F)cc3)CC2)nc2ccccc2c1=O,0.929,7.8,-9.5,37.4*,1.9
C=CCn1c(N)c(C(=O)NCCC2=CCCCC2)sc1=S,-0.157,54.2,-53.6,-4.3,-16.9
O=C(CNS(=O)(=O)c1ccccc1)N1CCN(c2ccccc2)CC1,1.52,2.8,-0.1,33.6*,0.3
CC1(c2nnc(-c3ccc(F)cc3)o2)CC(c2ccccc2)=NO1 (centres undefined),-0.796,x,x,x,x
COc1ccccc1OCCCc1c(C)n[nH]c1C,0.329,15.8,-14.9,100.2*,108.8*
O=C(Nc1ccccc1)Nc1cccc2cccnc12,-2.21,11.5,-11.8,23.7,-3.5
O=C(NCc1ccc(Cl)cc1)c1ccc(Cn2cc(C(F)(F)F)ccc2=O)cc1,-5.7*,22.8,-20.5,14.4,24.2
O=C(/C=C/c1cc([N+](=O)[O-])ccc1OC(F)F)NCc1ccc(F)cc1,-6.12*,1.2,-2.9,-2.2,-7.5
CC(C)c1ccc(CC(C)C2C3=C(CCCC3=O)OC3=C2C(=O)CCC3)cc1 (centres undefined),-2.78,9.2,-7.4,21.7,1.1
COc1ccccc1NC(=O)CN(Cc1ccco1)C(=O)c1ccc(-n2nc(C)cc2C)cc1,-0.0248,-9.0,8.5,8.0,2.4
COc1ccc(C(=O)NC(=S)NCCO)cc1Br,0.733,-6.2,7.0,-3.2,-0.2
COc1ccc(-c2noc(CCC(=O)N3CCN(c4cc(C)ccc4C)CC3)n2)cc1,-6.91*,-2.3,4.3,5.5,-3.5
COc1ccc(-c2nc(-c3ccccc3)c(-c3cccs3)[nH]2)cc1OC,-0.177,2.5,-5.3,34.3*,3.6
COC(=O)c1ccc(C(=O)OC)c(NC(=O)CN(c2ccc3c(c2)OCO3)S(C)(=O)=O)c1,-1.21,-14.1,11.5,11.0,6.0
Cc1noc(C)c1CSc1nc2sc(C)c(C)c2c(=O)n1C1CCCC1,-5.77*,-8.7,7.3,-3.3,6.5
COC(=O)C1=C(N)Oc2cc(C)n(CC3CCCO3)c(=O)c2C1c1ccc(Cl)cc1 (centres undefined),-3.1*,7.3,-6.3,6.3,5.3
O=C(NCc1ccco1)c1ccccc1Nc1ccc(F)cc1,-6*,-1.7,5.1,31.7*,-4.9
Cc1cccc(/C=C2/SC(=O)N(Cc3ccccc3Cl)C2=O)n1,-0.0055,-5.9,7.8,38.6*,-1.7
COc1ccc(OC)c(-n2c(SCC(=O)NCc3ccco3)nnc2-c2c[nH]c3ccccc23)c1,-0.393,-7.9,6.5,4.4,1.4
O=[N+]([O-])c1cccc(-c2nc(-c3ccccc3)c(-c3cccs3)[nH]2)c1,0.275,-9.8,7.7,7.0,-3.3
O=C(C1CCC(CNS(=O)(=O)c2cccc3nsnc23)CC1)N1CC=C(c2ccccc2)CC1 (centres undefined),-7.93*,11.9,-12.8,10.5,4.6
Cc1nn(Cc2ccc(Cl)cc2)c(C)c1NC(=O)c1cc(-c2ccco2)on1,x,3.1,-1.4,9.5,-3.8
